Experimental findings from PubChem BioAssay (EPA / NIEHS) are described below.

The structures appear in SMILES notation. Records with an inconclusive call do not appear. The source made the active and inactive calls. Rule for the calls: active = hit-call score of the fitted dose curve at least 0.9, where 1 is the maximum; inconclusive = response in the unintended direction; inactive = score below 0.9.

Read-out in the experiment: glucuronosyltransferase (UGT1A1), UGT1A1 (gene 54658)
The experiment in a line: CLD_UGT1A1_48hr: CellzDirect (CLD) Gene Expression Assay for glucuronosyltransferase (UGT1A1) at 48 hours (AID 2283709).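 Note: actives increase expression relative to DMSO so potency refers to induction.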 Here is the method:
CLD_48hr is a cell-based, multiplexed-readout assay that uses hepatocyte, a human liver primary cell, with measurements taken at 48 hours after chemical dosing in a 96-well plate.CLD_UGT1A1_48hr is one of 16 assay component(s) measured or calculated from the CLD_48hr assay. It is designed to make measurements of mRNA induction, a form of inducible reporter, as detected with chemiluminescence signals by Quantitative Nuclease Protection Assay (qNPA) technology.Data from the assay component CLD_UGT1A1_48hr was analyzed at the endpoint, CLD_UGT1A1_48hr, in the positive analysis fitting direction relative to DMSO as the negative control and baseline of activity. Using a type of inducible reporter, gain-of-signal activity can be used to understand changes in the reporter gene as they relate to the gene UGT1A1. Furthermore, this assay endpoint can be referred to as a primary readout. To generalize the intended target to other relatable targets, this assay endpoint is annotated to the transferase intended target family, where subfamily is glucuronosyltransferase.
Human hepatocyte cultures were treated daily for two consecutive days with fresh dosing solutions containing appropriate concentrations of the 320 ToxCast chemicals (chemical identities were blinded to CellzDirect and other ToxCast collaborators), vehicle control (0.2% DMSO), and positive control inducers as summarized in Table 1. Due to the large number of treatment groups and chemicals examined, the ToxCast chemicals were divided into two groups (spanning two independent cultures of hepatocytes from separate donor preparations (Hu778: ToxCast plates 1 and 2; Hu776: ToxCast plates 3 and 4). Each preparation of human hepatocyte cultures was treated with respective vehicle control, medium only control, set of six positive controls/reference chemicals for the five hepatic receptor pathways, and a subset of eight of the ToxCast chemicals (indoxacarb, pyrithiobac-sodium, norflurazon, cyhalofop-butyl, methomyl, thiram, acetochlor, and propiconazole). These replicate data, coupled with internal replicates designed within the blinded ToxCast chemical library, provided additional data to evaluate interindividual differences between hepatocyte preparations and their potential impact on chemical profiles.Cell morphology and integrity were evaluated using phase-contrast microscopy as an indicator of hepatocyte cell health (Tyson & Green, 1987). Cultures for each treatment group (i.e., media, vehicle [0.2% DMSO], positive control inducers [multiple concentrations], and the ToxCast chemicals [multiple concentrations]) were observed and cell morphology was assessed relative to vehicle control cultures at each harvest time point (0, 6, 24, or 48 h). […] Images were evaluated at the conclusion of the study to assess changes in cell integrity and account for the effects of chemical exposure on uncharacteristic changes in concentration-dependent gene expression profiles. The results from these determinations of apparent cytotoxicity were annotated (yes/no) alongside the corresponding qNPA data for reference.At the conclusion of each treatment period, hepatocyte cultures (96-well) were washed with 1 volume of HBSS, lysed by addition of 25 ul ArrayPlate lysis buffer (HTG, Tucson, AZ), and 70 ul/well of Denaturation Oil, denatured by incubation at 95C for 10 min, and frozen at approximately -70C until analysis by nuclease protection assay (qNPA) (Roberts et al., 2007). For qNPA analysis, cell lysates were thawed at 50C for approximately 30 min, qNPA probes were added, and samples were incubated at 95C for 10 min to begin the detection process by denaturing the target RNA, dissociating the duplexes and secondary structure hybridization. At the conclusion of the hybridization period, S1 nuclease reagent was added to each sample to digest all nonprotected nucleotides at 50C for 60-90 min. […]
For `CNC(=O)CSP(=S)(OC)OC`, the compound was classed as inactive.

Consider `CCC(C)Nc1c([N+](=O)[O-])cc(C(C)(C)C)cc1[N+](=O)[O-]` (stereo not given), for which the AC50 is 2.8 µM (active).

As to `Cc1[nH]c(=O)n(C(C)(C)C)c(=O)c1Cl`, the result was inactive.

`O=S1OCC2C(CO1)C1(Cl)C(Cl)=C(Cl)C2(Cl)C1(Cl)Cl` (stereo not given): the compound was called inactive.

In the case of `O=C1c2ccccc2C(=O)N1SC(Cl)(Cl)Cl`, the call was inactive.

Turning to `O=C(O)C(F)(F)C(F)(F)C(F)(F)C(F)(F)C(F)(F)C(F)(F)C(F)(F)F`, the compound was classed as inactive.

Regarding `COP(=O)(OC)OC=C(Cl)Cl`, the outcome was inactive.

As for `CC(C)OC(=O)Nc1cccc(Cl)c1`, the AC50 was 12.8 µM (active).

Turning to `O=C(O)CCCOc1ccc(Cl)cc1Cl`, the compound was called inactive.

In the case of `C[C@H]1[C@H](c2ccc(Cl)cc2)SC(=O)N1C(=O)NC1CCCCC1`, the compound was called inactive.

With `O=C(NC(=O)c1c(F)cccc1F)Nc1ccc(OC(F)(F)C(F)OC(F)(F)F)c(Cl)c1` (stereo not given), the result was inactive.

In the case of `Oc1cc(Cl)ccc1Oc1ccc(Cl)cc1Cl`, the compound was called inactive.

For `C#CCN1C(=O)COc2cc(F)c(N3C(=O)C4=C(CCCC4)C3=O)cc21`, the compound was classed as inactive.

With `CC(C)(C)C(O)/C(=C\c1ccc(Cl)cc1Cl)n1cncn1` (stereo not given), the call was inactive.

Turning to `ClC1C(Cl)C(Cl)C(Cl)C(Cl)C1Cl` (stereo not given), the compound was classed as inactive.

With `CCCN(CCC)c1c([N+](=O)[O-])cc(C(F)(F)F)cc1[N+](=O)[O-]`, the AC50 is 3.27 µM (active).

Consider `CNC(=O)Oc1cccc(N=CN(C)C)c1`, for which the compound was classed as inactive.

Turning to `CCc1ccc(C(=O)NN(C(=O)c2cc(C)cc(C)c2)C(C)(C)C)cc1`, the AC50 is 3.53 µM (active).

Consider `Oc1ccc(Cl)cc1Cc1ccccc1`, for which the compound was called inactive.

For the compound `O=[N+]([O-])c1c(Cl)c(Cl)c(Cl)c(Cl)c1Cl`, the compound was classed as inactive.

`CN1CSC(=S)N(C)C1`: the outcome was inactive.

As for `COc1nn(CSP(=S)(OC)OC)c(=O)s1`, the compound was classed as inactive.

Regarding `CCOCN(C(=O)CCl)c1c(C)cccc1CC`, the call was inactive.

In the case of `COP(=S)(OC)Oc1ccc(SC)c(C)c1`, the outcome was inactive.

`CC1(C)C(C=C(Cl)Cl)C1C(=O)OC(C#N)c1ccc(F)c(Oc2ccccc2)c1` (stereo not given): the result was inactive.

As for `CC(C)N(C(=O)COc1nnc(C(F)(F)F)s1)c1ccc(F)cc1`, the outcome was inactive.

Turning to `CNC(=O)Oc1ccccc1OC(C)C`, the result was inactive.

Regarding `CCC(C)(C)C(=O)OC1=C(c2ccc(Cl)cc2Cl)C(=O)OC12CCCCC2`, the call was inactive.

As for `N#CN`, the result was inactive.

Regarding `COC(=O)c1ccccc1CS(=O)(=O)NC(=O)Nc1nc(OC)cc(OC)n1`, the result was inactive.

For `O=C(Nc1ccccc1)Nc1cnns1`, the half-maximal activity concentration (AC50) is 9.87 µM (active).

Regarding `Cc1cc(C)nc(NC(=O)NS(=O)(=O)c2ccccc2C(=O)OC2COC2)n1`, the result was inactive.

Regarding `CCS(=O)(=O)c1cccnc1S(=O)(=O)NC(=O)Nc1nc(OC)cc(OC)n1`, the compound was classed as inactive.

As for `O=[N+]([O-])/N=C1\NCCN1Cc1ccc(Cl)nc1`, the outcome was inactive.

As for `COC(=O)c1ccccc1S(=O)(=O)NC(=O)Nc1nc(C)nc(OC)n1`, the compound was called inactive.

In the case of `CCN(CC)C(=O)SCc1ccc(Cl)cc1`, the AC50 is 20 µM (active).

For `CNC(=O)/C=C(\C)OP(=O)(OC)OC`, the compound was called inactive.

On to `OCCOc1ccccc1`, for which the call was inactive.

`CCOC1Oc2ccc(OS(C)(=O)=O)cc2C1(C)C` (stereo not given): the compound was classed as inactive.

Take `CCC(C)(NC(=O)c1cc(Cl)c(C)c(Cl)c1)C(=O)CCl` (stereo not given): the compound was classed as inactive.

As usually defined, the AC50 is the midpoint of the concentration-response curve, whichever way the signal moves.
